Measurements from PubChem BioAssay.
Calls of active or inactive are those of the source.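 How the source made its calls: active means inhibition at or above 50% at 10 µM; inactive means inhibition below 50%.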

Assay: inhibitors of Sendai virus-induced IRF3 signaling, primary screen, TLR/RLR signaling modifier project, cell-based, Sendai virus stimulus, luciferase, 10K MLSCN set (AID 602276);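 further: firefly luciferase from ISG56 promoter only with Renilla not read in this screen; 0% = Sendai virus plus DMSO and 100% = medium plus DMSO without virus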
Settings: HEK293 RL24 IRF3 luciferase reporter, at 10 µM, active compounds read high

inhibition, inactive:
O=C1CCC(C(=O)N(Cc2ccco2)C2(C(=O)NC3CCCC3)CCCCC2)N1 (stereo not given) 5.55%
O=C(NC1CCCCCCC1)C1CCN(c2nc3ccccc3o2)CC1 6.61%
COc1ccccc1N1CCN(c2cc(N3CCCC3)nc(C)n2)CC1 3.33%
CCN(CC(=O)Nc1ccc2c(c1)OCCO2)Cc1cc(=O)oc2cc(C)c(C)cc12 25.7%
Cc1ccc2cc(C(c3nnnn3C3CCCC3)N3CCN(c4ccc(F)cc4)CC3)c(=O)[nH]c2c1 (stereo not given) 23.2%
COc1ccccc1N1CCN(C(=O)c2cc(-c3ccc(Cl)c(Cl)c3)on2)CC1 1.29%
COC(=O)c1sc(S(=O)(=O)N2CCN(c3ccccc3)CC2)c(C(=O)OC)c1C 19.8%
Cc1cc(NC(=O)CSc2nc(C3CCCCC3)nc3ccccc23)no1 12.9%
COc1ccc(Cl)c(NC(=O)NCCN2CCN(c3ccccc3)CC2)c1 15.2%
Cc1ccc(S(=O)(=O)N2CCN(C(=O)N3CCOCC3)C2c2ccc(N(C)C)cc2)cc1 (stereo not given) 12.8%
CCOC(=O)c1c(N)c(C#N)nn1-c1ccccc1C(=O)OC 9.81%
Cc1cc(C)n(C(C)n2nc(C)cc2C)n1 11.8%
CCCCCCn1c(CN2CCCC(C)C2)nc2c1c(=O)n(C)c(=O)n2C (stereo not given) 17.5%
Cc1cccc(NC(=O)c2ccc(S(=O)(=O)N(C)C)cc2)n1 -11.6%
Cn1cnnc1Sc1nc2c(c(=O)n(C)c(=O)n2C)n1Cc1ccccc1Cl 15.5%
